Screens from PubChem BioAssay.
Most compounds without a hit are left out; they make up all but 2.5% or so of the library.
Apoferritin bind: candidate novel general anesthetic via apoferritin binding; P02791; apoferritin/1-aminoanthracene competitive binding, fluorescence; Potency, µM (series often up to 77.5 µM), for inactives: at the top dose activity change, negative = displacement, usual class: inhibitors; 350,000 compounds, 0.074% hits; AID 485281; further: potency means the concentration at half of the fitted maximal effect; on the % scale 0 is the no-effect control and ±100 the full control effect; nearly all actives have a fitted effect of over 20% in size
Target sequence (P02791 2-175 limits assumed): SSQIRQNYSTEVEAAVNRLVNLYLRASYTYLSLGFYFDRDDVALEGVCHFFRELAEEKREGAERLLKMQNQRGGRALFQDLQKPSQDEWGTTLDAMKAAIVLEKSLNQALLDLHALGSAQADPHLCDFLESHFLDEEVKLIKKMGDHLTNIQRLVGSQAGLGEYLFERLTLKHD
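Probe: 1-aminoanthracene (50% saturated, PBS). Protein: horse-spleen apoferritin, 10 uM. Incubation: 10 min, room temperature. Detection: 380 nm excitation, 535 nm emission. Analysis: normalized response, four-parameter Hill.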
Mito fusion yeast: mitochondrial division inhibition or fusion activation. AID 485298. Potency, µM (doses to about 46.1 µM), inactives show top-dose growth rescue (activation), hits mostly activators. S. cerevisiae fusion-defective mutant growth rescue, CellTiterGlo 48 h. 320,000 compounds, 0.23% hits; further: potency means the concentration at half of the fitted maximal effect; % of control where 0% means no effect; nearly all actives have a fitted effect of over 45% in size
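S. cerevisiae fusion-defective temperature-sensitive mutants (e.g. fzo1-1, mgm1-5) grown 48 h at 37C in YPEG (ethanol/glycerol non-fermentable) medium with 23 nl compound per well; growth rescue read as CellTiterGlo luminescence.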
TDP43 rescue: rescues yeast growth from TDP-43 toxicity | TDP-43 expressing yeast growth rescue, BacTiter-Glo, 24 h | Potency, µM (doses to about 46.1 µM), for the others: top-dose growth rescue (activation), most hits filed as activators | 410,000 compounds, 1.8% hits | AID 652104; further: potency means the concentration at half of the fitted maximal effect; % of control where 0% means no effect; nearly all actives have a fitted effect of over 50% in size
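Yeast expressing TDP-43 (pregrown in raffinose, seeded at OD600=0.02 in galactose medium) exposed to compounds 24 hr at 30 deg C. Growth read by BacTiter-Glo luminescence; rescue of toxicity appears as increased signal.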
aSyn yeast inh: inhibitors of alpha-synuclein toxicity in yeast | 370,000 compounds, 0.14% hits | Potency, µM (series often up to 46.1 µM), without a hit: at the top dose growth rescue (activation), usual class: activators | Yeast expressing alpha-synuclein, growth rescue, BacTiter-Glo, 24 h; further: potency means the concentration at half of the fitted maximal effect; % of control where 0% means no effect; nearly all actives have a fitted effect of over 65% in size
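Galactose-induced alpha-syn yeast (OD600=0.02, raffinose-pregrown) + pinned cpd, 24 hr, 30 deg C; growth by BacTiter-Glo luminescence. Growth restoration scores as activation.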
CCT chaperon mod: changes cytosolic chaperonin activity; purified chaperonin ATPase assay, HTRF ADP detection, 30 min; activity change, % (test concentration not listed), hits read low; 360,000 compounds, 0.3% hits; in the data active means activity change below about -30%; further: on the % scale 0 is the no-effect control and ±100 the full control effect
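TRiC (40 or 20 nM final, by batch activity) in 30 mM Tris pH 7.4, 100 mM KCl, 5 mM MgCl2, 1 mM DTT was treated with compound at 76 uM single dose, then 10 uM ATP, 30 min at 37 °C. ADP was read by HTRF Transcreener.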
Akt phos inh: inhibitors of Akt phosphorylation; Neuro2A IGF-stimulated pAkt S473 HTRF, 20 min; stronger effect = lower value; activity change, % for hits at 50 µM; 360,000 compounds, 0.32% hits; AID 651550; in the data active means activity change below about -80%; inconclusive means mostly about -51% to -80%; further: on the % scale 0 is the no-effect control and ±100 the full control effect
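Neuro2A cells (4,500/well, DMEM with 0.5% FBS) were treated with compound at a single 50 µM final concentration, stimulated with 6 nM IGF for 20 min at 37 °C, and lysed. Phospho-Akt Ser473 was read by HTRF as 665/615 ratio ×10^4.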
* marks the source's active call; other numbers are inactive results; [ ] = remark or other dose. Unless noted, the call rests on the fitted dose curve; in most records, active means well fitted curve in the direction sought with a large enough effect; inconclusive means small, poorly fitted or top-dose-only effect, or another doubt; inactive means no such curve, though single readings can be large; an effect the other way counts as inactive or inconclusive.

`O=C1C[C@H](c2ccccc2Cl)N1S(=O)(=O)c1ccccc1[N+](=O)[O-]` gave Apoferritin bind -7.3%.
Screening CC(Nc1cc(N2CCN(C(=O)C(C)(C)C)CC2)ccc1[N+](=O)[O-])c1ccccc1 (centres undefined) returned Apoferritin bind inconclusive, Mito fusion yeast 0.1%, TDP43 rescue 20µM*, aSyn yeast inh 0.1%, CCT chaperon mod 1.0 and Akt phos inh inactive.
`CCOc1ccc(Cl)cc1C1=CC(=O)C[C@H](c2ccc(OC)cc2)C1` gave Mito fusion yeast 35.5µM*, TDP43 rescue 18.3%, aSyn yeast inh -2.5%, CCT chaperon mod -0.5 and Akt phos inh inactive.
Screening CC(=O)Oc1ccc(/C=C2/CCc3ccccc3C2=O)cc1 returned Apoferritin bind 1.2%, Mito fusion yeast -2.4%, TDP43 rescue 11.2µM*, aSyn yeast inh -29.6%, CCT chaperon mod -1.0 and Akt phos inh inactive.
For O=C(Cc1cccc2ccccc12)NNC(=O)c1cccs1 the results were Apoferritin bind -6.8%, Mito fusion yeast -3.9%, TDP43 rescue -0.1%, aSyn yeast inh 7.4%, CCT chaperon mod -1.6 and Akt phos inh inactive.
`O=C1C=C(c2cc(C(F)(F)F)cc(C(F)(F)F)c2)C[C@@H](c2ccc(Cl)cc2)C1` gave Mito fusion yeast 6.8%, TDP43 rescue 11.7%, aSyn yeast inh 0.2%, CCT chaperon mod -1.7 and Akt phos inh inactive.
Screening Nc1c(Br)cc(/C=C2\C=Cc3ccccc32)cc1Br returned aSyn yeast inh -14.6%.
O=S(=O)(c1cccc(NC(=S)Nc2ccc(Br)cc2Cl)c1)N1CCOCC1 was read as Apoferritin bind inconclusive, Mito fusion yeast 1.6%, TDP43 rescue 2.4%, aSyn yeast inh -1.0%, CCT chaperon mod -62.7* and Akt phos inh inactive.
Screening CC1CCN(S(=O)(=O)c2ccc3c(ccn3CC(=O)NCc3ccccc3F)c2)CC1 returned Apoferritin bind 5.3% and TDP43 rescue 5.8%.
For COc1ccc(-n2c(C)cc(C(=O)CCl)c2C)cc1 the results were Apoferritin bind -12.1%, Mito fusion yeast 2.9%, TDP43 rescue 3.16µM*, aSyn yeast inh 11.3%, CCT chaperon mod -2.0 and Akt phos inh inactive.
For CCCOc1cccc(C(=O)NC(=S)Nc2cccc(C(F)(F)F)c2)c1 the results were Apoferritin bind inconclusive, Mito fusion yeast -10.5%, TDP43 rescue -0.7%, aSyn yeast inh -16.3%, CCT chaperon mod 1.4 and Akt phos inh inactive.
Screening Cc1ccc(-n2nnc3c(=O)oc4ccccc4c32)cc1 returned Apoferritin bind -8.4%, Mito fusion yeast -3.7%, TDP43 rescue -4.4%, aSyn yeast inh -19.6%, CCT chaperon mod -1.4 and Akt phos inh inactive.
For CCCCCCC#CC1C=CC(OC(C)=O)C(COC(C)=O)O1 (centres undefined) the results were Apoferritin bind 1.2%[15.3 µM].
For CCN(CC)C(=O)c1sc2c(c1C)c(=O)n(-c1ccc(Cl)c(Cl)c1)c(=O)n2Cc1cc(=O)n2ccccc2n1 the results were Apoferritin bind 4.6% and TDP43 rescue 0.0%.
For O=C(C[n+]1ccccc1Br)c1ccc(I)cc1 the results were aSyn yeast inh 12.9%.
CC(=O)N1CCc2c(sc3c2c(=O)n(CCc2ccccc2)c(=O)n3Cc2ccc(F)cc2)C1 was read as Apoferritin bind 4.3% and TDP43 rescue 15.8µM*.
`COc1ccc(-c2nc(C(=O)Nc3cccc(C(C)=O)c3)nn2-c2ccc(Cl)cc2)cc1` gave Apoferritin bind -9.7% and TDP43 rescue 0.2%.
`COc1ccc(Cl)cc1Cn1c(C)c(C(=O)N(C)Cc2ccc(F)cc2)sc1=O` gave TDP43 rescue 22.4µM*, aSyn yeast inh 8.5%, CCT chaperon mod 1.7 and Akt phos inh inactive.
`Cn1c(SCC(=O)NC2CCCC2)nnc1-c1ccccn1` gave Apoferritin bind -4.1%, Mito fusion yeast 1.7%, TDP43 rescue -1.4%, aSyn yeast inh 1.2%, CCT chaperon mod 1.4 and Akt phos inh inactive.
Screening COc1ccc(OCC(=O)Nc2cc(OC)cc(OC)c2)cc1 returned Apoferritin bind -12.4%, Mito fusion yeast -2.2%, TDP43 rescue 8.6%, aSyn yeast inh 2.1%, CCT chaperon mod -46.4* and Akt phos inh inactive.
Cc1cc(C)c2c(N)c(C(=O)c3ccccc3)oc2n1 was read as Apoferritin bind -13.7%, Mito fusion yeast -5.9%, TDP43 rescue -22.8%, aSyn yeast inh 1.0%, CCT chaperon mod 1.5 and Akt phos inh inactive.
For O=c1c2c3c(sc2nc(NCCO)n1CCc1ccccc1)CCCCC3 the results were Apoferritin bind -4.0%, Mito fusion yeast 20µM*, TDP43 rescue 14.1µM*, aSyn yeast inh -11.6%, CCT chaperon mod -2.8 and Akt phos inh inactive.
`CC(=O)N(Cc1ccco1)Cc1cc2cccc(C)c2n2nnnc12` gave Apoferritin bind -8.4% and Mito fusion yeast 0.5%.
Cc1ccc2c(c1)/C(=N/O)CCS2 was read as Apoferritin bind inconclusive, Mito fusion yeast -2.6%, TDP43 rescue 9.3%, aSyn yeast inh 3.4%, CCT chaperon mod 0.5 and Akt phos inh -113.2%*.
Screening O=C(NCCSc1c[nH]c2ccccc12)c1ccc(Br)o1 returned Apoferritin bind -9.4%, Mito fusion yeast 8.0%, TDP43 rescue 17.8µM*, aSyn yeast inh 9.8%, CCT chaperon mod 0.4 and Akt phos inh inactive.
`O=c1n(Cc2ccccc2)c(O)c2n1Cc1ccccc1N=C2c1ccccc1` gave TDP43 rescue 11.8%, aSyn yeast inh -0.2%, CCT chaperon mod -40.4* and Akt phos inh inactive.
`Cc1c(NS(=O)(=O)c2cccs2)cccc1-c1nc2cccnc2s1` gave Apoferritin bind inconclusive, Mito fusion yeast 20.8%, TDP43 rescue 22.4µM*, aSyn yeast inh inconclusive, CCT chaperon mod -1.6 and Akt phos inh inactive.
Cc1nc2ccc(S(=O)(=O)Nc3cccc(-c4nc5cccnc5s4)c3)cc2s1 was read as Apoferritin bind -21.1%, Mito fusion yeast 15.8µM*, TDP43 rescue inconclusive, aSyn yeast inh inconclusive, CCT chaperon mod -0.8 and Akt phos inh inactive.
For CCCC(=O)c1ccc(N2CCN(C(=O)c3ccccc3Br)CC2)c(F)c1 the results were Apoferritin bind -7.1%, Mito fusion yeast 23.2%, TDP43 rescue 22.4µM*, aSyn yeast inh -0.3%, CCT chaperon mod 1.4 and Akt phos inh inactive.
For CSc1nnc2ccc(-c3ccccn3)nn12 the results were Apoferritin bind -2.7%, Mito fusion yeast -8.5%, TDP43 rescue 17.2%, aSyn yeast inh -5.1%, CCT chaperon mod -0.7 and Akt phos inh inactive.
COc1ccc(C(C)(O)c2nc(-c3cnc4ccccc4c3)cs2)cc1 (centres undefined) was read as TDP43 rescue 35.5µM*, aSyn yeast inh inconclusive, CCT chaperon mod -1.1 and Akt phos inh inactive.
For C=CCC(O)[C@H](Cc1cnc2ccccc2c1)[C@H](/C=C/CCCC)c1ccccc1 (some centres undefined) the results were Apoferritin bind -19.7%.
